Experimental data published in the supplement of paper PMC10127200.
Counter-ions that a name gives are not always drawn.

Assays:
Assay in all cases: Euclidean distance of Cell Painting phenotypic profile (signed KS, 77 features) to DMSO centroid (dimensionless distance); 5 or 10 uM (library dependent); higher = stronger phenotypic change vs DMSO (phenoactivity)
Details in all cases: 48 h
[1] = tested on: 786-O
Procedure, shortened: (§1)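 Five cancer lines, together with a healthy fibroblast line, received library compounds for 48 h at a library-dependent 10 or 5 uM and 0.1% DMSO final. Harmony then derived 77 features from confocal 20X images (9 fields/well) of the stained cells, scoring each as a signed Kolmogorov-Smirnov statistic against same-plate vehicle wells. After plate-position correction, correlation weighting and replicate averaging at the top dose, phenoactivity was taken as each profile's Euclidean distance to the median vehicle profile.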

[2] = tested on: A549
Procedure, shortened: as §1

[3] = tested on: DU145
Procedure, shortened: as §1

[4] = tested on: FB
Procedure, shortened: as §1

[5] = tested on: HEPG2
Procedure, shortened: as §1

[6] = tested on: OVCAR4
Procedure, shortened: as §1

SMILES	Euclidean distance [1]	Euclidean distance [2]	Euclidean distance [3]	Euclidean distance [4]	Euclidean distance [5]	Euclidean distance [6]
Nc1nc(=O)c2nc(CNc3ccc(C(=O)N[C@@H](CCC(=O)O)C(=O)O)cc3)cnc2[nH]1 [Folic acid]	1.19	0.776	0.987	0.817	0.743	1.25
C#Cc1cccc(Nc2ncnc3cc(OCCOC)c(OCCO)cc23)c1	1.88	1.49	1.82	2.87	1.07	2.03
C=CC(=O)N1CCC([C@@H]2CCNc3c(C(N)=O)c(-c4ccc(Oc5ccccc5)cc4)nn32)CC1 [Zanubrutinib (BGB-3111)]	1.58	1.45	2.15	1.57	0.671	1.72
Cc1cc(Nc2ncnc3ccc(-c4ccc(CNCCS(C)(=O)=O)o4)cc23)ccc1Oc1ccn2ncnc2c1 [HER2-Inhibitor-1]	1.06	0.771	1.08	1.37	1.3	1.22
Oc1ccc(Nc2nc(-c3ccc(Cl)cc3)cs2)cc1	1.72	2.03	1.54	2.15	2.49	1.41
CCc1cnn2c(NCc3ccc[n+]([O-])c3)cc(N3CCCC[C@H]3CCO)nc12	3.35	2.78	3.2	3.11	2.64	3.58
CCCCN(Cc1ccc(C(=O)NO)cc1)C(=O)Nc1ccccc1 [Nexturastat A]	1.18	1.83	2.03	3.14	1.55	2.05
CCN(CC)CCOC(=O)c1ccc(N)cc1 [Procaine]	0.916	0.935	0.941	1.08	1.37	0.75
CC(=O)NC[C@H]1CN(c2ccc(N3CCOCC3)c(F)c2)C(=O)O1 [Linezolid]	1.83	1.27	1.73	0.611	0.92	1.35
COc1ccc(-c2cc3c(C)nc(N)nc3n([C@H]3CC[C@H](OCCO)CC3)c2=O)cn1	4.94	3.33	2.31	4.31	2.12	3.03
NC(=O)/N=N/C(N)=O [Azodicarbonamide]	1.07	0.533	1.15	0.879	1.28	1.14
CCOC(=O)[C@H](CCc1ccccc1)N[C@@H](C)C(=O)N(CC(=O)O)C1Cc2ccccc2C1 [Delapril Hydrochloride]	1	1.15	0.898	1	0.353	1.06
CCCCC(=O)O[C@]1(C(=O)CO)[C@@H](C)C[C@H]2[C@@H]3CCC4=CC(=O)C=C[C@]4(C)[C@@]3(F)[C@@H](O)C[C@@]21C [Betamethasone Valerate]	1.33	1.98	2.2	1.71	0.591	2.13
CCCN[C@H]1CCc2nc(N)sc2C1 [Pramipexole]	1.54	0.915	1.04	0.837	0.869	1.19
Cc1c(C(=O)NN2CCCCC2)nn(-c2ccc(Cl)cc2Cl)c1-c1ccc(I)cc1	1.16	1.17	0.842	1.03	0.6	0.903
CCN(CC)CC(=O)Oc1ccc(NC(C)=O)cc1 [Propacetamol hydrochloride]	1.3	0.77	1.22	0.897	1.14	1.47
C=C(CC)C(=O)c1ccc(OCC(=O)O)c(Cl)c1Cl [Ethacrynic Acid]	1.19	1.01	1.03	1.17	1.05	1.14
CC[C@@H]1C(=O)N(C)c2cnc(Nc3ccc(C(=O)N[C@H]4CC[C@H](N5CCN(CC6CC6)CC5)CC4)cc3OC)nc2N1C(C)C [Volasertib (BI 6727)]	4.44	4.28	4.03	5.55	3.66	4.01
C[C@H](CCC(=O)O)[C@H]1CC[C@H]2[C@@H]3[C@H](O)C[C@@H]4C[C@H](O)CC[C@]4(C)[C@H]3CC[C@]12C [Chenodeoxycholic Acid]	0.805	0.691	0.826	0.881	0.737	1.08
N=C(N)NCCC[C@H](N)C(=O)O [L-Arginine HCl (L-Arg)]	1.3	0.522	0.828	0.796	0.566	1.14
Cn1cc(-c2cnn3c(N)c(Br)c([C@@H]4CCCNC4)nc23)cn1	2.18	1.1	1.19	2.96	1.35	2.36
COc1cc2/c(=N/c3ccc(Br)cc3F)nc[nH]c2cc1OCC1CCN(C)CC1 [Vandetanib (ZD6474)]	1.3	2.59	2.38	2.66	1.7	2.94
Nc1ncn([C@H]2C[C@H](O)[C@@H](CO)O2)c(=O)n1 [Decitabine]	1.92	1.42	1.18	1.43	1.56	1.55
Cc1c(F)cc(C(=O)NC2CC2)cc1-c1ccc(C(=O)NCC(C)(C)C)cn1	1.17	0.619	1.23	0.572	0.761	1.09
C=C[C@@H]1C[C@]1(NC(=O)[C@@H]1C[C@@H](Oc2ncc(OC)c3ccc(Cl)cc23)CN1C(=O)[C@@H](NC(=O)OC(C)(C)C)C(C)(C)C)C(=O)NS(=O)(=O)C1CC1 [Asunaprevir]	1.27	1.49	0.966	0.784	0.47	1.08
CCN(CC)CCOC(=O)c1ccc(N)cc1 [Procaine HCl]	0.661	0.741	0.744	0.877	0.478	0.916
